# Source: PubChem BioAssay (NCI)
# This is part of a sample that, as a whole, favours compounds with a hit. Of some 83,000 tested, about 20% had one in any assay.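 Step 1: grow cells in 96-well plates. Step 2: add test compound at a single concentration. Step 3: incubate 48 h. Step 4: record percent growth.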 Values without a mark were called inactive. Activity calls are given as the source filed them. How the source made its calls: active means growth percent below 10; inactive means the rest.
# Key:
# Assay in all cases: NCI-60 one-dose screen, 48 h (100 = growth as untreated, 0 = no growth, -100 = all killed)
# Conditions in all cases: 10 µM unless noted
# [1] = system: SK-MEL-2 melanoma
# [2] = system: EKVX NSCLC
# [3] = system: SN12C renal
# [4] = system: UO-31 renal
# [5] = system: TK-10 renal
# [6] = system: ACHN renal
# [7] = system: CAKI-1 renal
# [8] = system: A498 renal
# [9] = system: CCRF-CEM leukemia
# [10] = system: MOLT-4 leukemia
# [11] = system: SR leukemia
# [12] = system: RPMI-8226 leukemia
# [13] = system: OVCAR-8 ovarian
# [14] = system: OVCAR-5 ovarian
# [15] = system: OVCAR-4 ovarian
# [16] = system: SK-OV-3 ovarian
# [17] = system: IGROV1 ovarian
# [18] = system: OVCAR-3 ovarian
# [19] = system: HS 578T breast
# [20] = system: NCI/ADR-RES ovarian
Compound,growth [1],growth [2],growth [3],growth [4],growth [5],growth [6],growth [7],growth [8],growth [9],growth [10],growth [11],growth [12],growth [13],growth [14],growth [15],growth [16],growth [17],growth [18],growth [19],growth [20]
COc1ccc(C(=O)/C=C/c2ccc(OCc3ccc(F)cc3)c(OC)c2)cc1OC,52.9%,59.9%,-1.58% (active),21.5%,39.6%,28.5%,32.6%,94.7%,7.26% (active),9.77% (active),7.52% (active),1.35% (active),-7.27% (active),1.16% (active),17.3%,40.2%,17.5%,18.2%,84.7%,11%
COc1cc(-c2nc3cc(Cl)c(Cl)cc3[nH]2)ccc1OCc1nnc(-c2cccs2)o1,65.7%,91.3%,33.7%,62.5%,125%,36%,67.7%,121%,91.8%,62.8%,31.1%,59.2%,38%,83.3%,40.8%,47.8%,59.4%,91.2%,63.9%,39.5%
CN(C)c1nc(NCCNS(=O)(=O)c2ccc(C(=O)/C=C/c3ccc(F)cc3)cc2)nc(Nc2ccc(F)cc2)n1,-90.2% (active),-49% (active),-99.8% (active),-49.1% (active),-41.4% (active),-81.2% (active),-51.9% (active),9.88% (active),4.06% (active),-17.2% (active),-34.5% (active),-15.4% (active),-96.2% (active),-97.4% (active),-82% (active),-0.953% (active),-84.6% (active),-97.4% (active),-11.3% (active),-91.6% (active)
O=C(COc1ccc(NC(=O)Nc2ccc(Cl)c(Cl)c2)cc1)N=Nc1c(O)[nH]c2ccccc12,-41.9% (active),18.6%,-32% (active),87.5%,30.5%,36.9%,15.6%,-53.6% (active),37.3%,1.27% (active),2.4% (active),2.89% (active),-43.2% (active),-8.84% (active),-5.31% (active),-49.9% (active),-49% (active),-78.1% (active),-9.24% (active),80.8%
O=C(NN1C(=O)/C(=C/C=C/c2ccc([N+](=O)[O-])o2)SC1=S)c1ccc(Cl)cc1,-90.8% (active),-97.4% (active),-98.6% (active),-100% (active),-99% (active),-100% (active),-100% (active),-93.7% (active),-14.7% (active),2.15% (active),4.16% (active),-23.8% (active),-78.2% (active),-97.7% (active),-98.9% (active),-99.6% (active),-92.9% (active),-98% (active),-18.4% (active),-42.6% (active)
CC(C)C(C(=O)O)n1c(O)c(/C=C2/C=c3cc4c(cc3=NC2=O)OCO4)sc1=S (stereo not given),104%,99.3%,96.6%,78.2%,89.8%,111%,93%,102%,106%,104%,90.5%,109%,105%,110%,108%,129%,109%,107%,99.8%,98.2%
O=C(NN1C(=O)/C(=C/C=C/c2ccc([N+](=O)[O-])o2)SC1=S)c1ccccc1O,-86.9% (active),-94.1% (active),-98.2% (active),-99.5% (active),-87.6% (active),-100% (active),-100% (active),-61.2% (active),5.02% (active),6.95% (active),3.37% (active),-4.22% (active),-68.2% (active),-98.8% (active),-100% (active),-9.85% (active),-95.5% (active),-100% (active),-5.32% (active),-0.0269% (active)
C=C1CCC2C3(C)COC(c4ccco4)OC3CCC2(C)C1CC(Sc1ccccc1)C1=CCOC1=O (stereo not given),80%,105%,21.4%,51.8%,123%,70.3%,88.2%,137%,0.425% (active),16.9%,17.1%,3.83% (active),4.17% (active),60.9%,70.2%,141%,69.2%,37%,114%,-17.6% (active)
CC(=O)Nc1cccc(-c2nc3cc(-c4ccc(O)cc4)ccc3n2C)c1,52.6%,35.1%,43.8%,38.4%,59%,16%,38.5%,86.8%,28.3%,9.2% (active),59%,28.4%,22.2%,93.6%,20.9%,77.5%,51.7%,31.3%,56.1%,65.2%
C#CCOc1ccc(/C=N/Nc2nc(-c3cc4cc(Br)ccc4oc3=O)cs2)cc1OC,105%,78.9%,72.8%,89.7%,102%,71%,67.9%,50.1%,100%,92.8%,80.2%,68.2%,65.7%,73.9%,47.8%,25.7%,83.1%,87.3%,86.8%,63.8%
Cc1sc2c(c1C)C(c1ccc(Cl)cc1)=N[C@@H](CC(=O)NCCCCCNC(=O)COc1ccc(C3CCC(=O)NC3=O)cc1)c1nnc(C)n1-2 (stereo not given in full),13.4%,29.5%,18.7%,27.8%,5.57% (active),44%,16.4%,48.4%,49.2%,16.4%,37.5%,-3.88% (active),16.2%,27.8%,22.8%,-16.9% (active),21.8%,44.7%,25%,97.3%
N/C(=N\c1nc2ccccc2s1)NC(=O)Nc1ccc(Cl)cc1Cl,-49.9% (active),-42.5% (active),-88.7% (active),-93% (active),-84.9% (active),-87.4% (active),-87.7% (active),-84.6% (active),5.6% (active),6.86% (active),5.8% (active),-1.62% (active),-79.3% (active),-73.2% (active),-87.7% (active),-91.5% (active),-68.5% (active),-95.5% (active),-26.7% (active),-84.8% (active)
Cn1cc(-c2cc(N)n3nc(-c4cn(C)c5ccccc45)cc3n2)c2cc(Br)ccc21,-84.5% (active),-22.1% (active),-43.9% (active),-84.2% (active),-27.8% (active),-31.7% (active),-75.3% (active),-26.3% (active),-4.52% (active),-0.0957% (active),7.44% (active),0.257% (active),-91.9% (active),5.47% (active),-25.6% (active),38.9%,-3.64% (active),-46.3% (active),-7.42% (active),-13.9% (active)
Cn1cc(-c2cc(N)n3nc(-c4c[nH]c5ccccc45)cc3n2)c2cc(Br)cnc21,-72.6% (active),-60.4% (active),-81.5% (active),-42.1% (active),-58.2% (active),-74.6% (active),-36% (active),-28.6% (active),-36.2% (active),-52% (active),-29.5% (active),-14.8% (active),-22.6% (active),-77.6% (active),5.89% (active),-34.6% (active),-41.9% (active),-66% (active),-17.5% (active),-44.6% (active)
